According to PubChem BioAssay (Tox21):
Unmarked numbers belong to inactive results. Inconclusive results are not listed. Entries that show only a call come without a potency. The source made the active and inactive calls. Unless noted, calls follow the shape of the full dose curve.

Legend:
[1] = Nuclear factor erythroid 2-related factor 2/antioxidant responsive element (Nrf2/ARE) small molecule agonists: qHTS cell viability counter screen in human keratinocytes (AID 1919968; active = well fitted curve in the direction sought with a large enough effect in the repeat runs; an effect the other way counts as inactive or inconclusive; also: nearly all actives have a fitted effect of over 55% in size; also: potency is read from the fitted curve at half-maximal effect)
In short: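 Measured as CellTiter-Fluor fluorescence, this readout tracks cytotoxicity in the same wells as the ARE-luciferase screen. HaCaT reporter cells (1,500/well) received compounds after a 5 h pre-incubation and were exposed for 23 h.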

[2] = Nuclear factor erythroid 2-related factor 2/antioxidant responsive element (Nrf2/ARE) small molecule agonists: luciferase reporter gene qHTS assay in human keratinocytes (AID 1919969); also: nearly all actives have a fitted effect of over 35% in size; also: potency is read from the fitted curve at half-maximal effect
[3] = target: Gonadotropin-releasing hormone receptor (Homo sapiens) (UniProt P30968); assay: Human gonadotropin-releasing hormone receptor (GnRHR) small molecule agonists, calcium flux assay in GnRHR-HEK293 cells (AID 1920063); also: nearly all actives have a fitted effect of over 35% in size
In short: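 Fluorescence kinetics (480 nm excitation, 540 nm emission; 3 min, 1 s steps) report calcium mobilisation in human GnRHR-HEK293 cells in agonist mode. Dye incubation: 1 h, 37 C.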

[4] = target: KiSS-1 receptor (Homo sapiens) (UniProt Q969F8); assay: Human kisspeptin (KISS1R) small molecule agonists, calcium flux assay in KISS1R-HEK293 cells (AID 1920064; active = well fitted curve in the direction sought with a large enough effect in the repeat runs; an effect the other way counts as inactive or inconclusive)
In short: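 Measures KISS1R agonism through calcium-sensitive dye fluorescence in stably transfected HEK293 cells, read for 3 min after pin-tool compound delivery; 15-point titrations in triplicate.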

[5] = G protein-coupled receptor (GPCR) small molecule agonists, calcium flux assay: HEK293 wild type cell line counter screen (AID 1920065)
In short: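 Readout: fluorescence at 480 nm excitation/540 nm emission, sampled at 1 s intervals for 3 min. Cells had been cultured 18 h, then dye-loaded 1 h at 37 C before compound or ATP addition.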

[6] = p53 small molecule agonists, cell-based qHTS assay with human liver microsomes (AID 1963577);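 also: p53 response element beta-lactamase reporter cells with liver microsomes plus NADPH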
In short: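 With metabolic activation: human liver microsomes (0.5 mg/mL final) plus NADPH (0.5 mg/mL final) added alongside compounds to p53RE-bla cells; 16 h 37 C exposure; beta-lactamase read by LiveBLAzer fluorescence.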

[7] = p53 small molecule agonists, cell-based qHTS assay with rat liver microsomes (AID 1963578)
In short: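 Metabolic activation by rat liver microsomes and NADPH, each 0.5 mg/mL final, added right after compounds to p53RE-bla reporter cells (4,000/well, plated 5 h earlier). 16 h at 37 C, then LiveBLAzer substrate for 2 h at room temperature in the dark; fluorescence read-out.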

[8] = p53 small molecule agonists, cell-based qHTS assay with human liver microsomes: qHTS cell viability counter screen (AID 1963579); also: nearly all actives have a fitted effect of over 45% in size
In short: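 Metabolic activation used human liver microsomes and NADPH, both 0.5 mg/mL final, over 16 hours at 37 C on p53RE-bla cells (4,000/well). Cytotoxicity measured by CellTiter-Glo luminescence, 30 min at room temperature.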

[9] = p53 small molecule agonists, cell-based qHTS assay with rat liver microsomes: qHTS cell viability counter screen (AID 1963580); also: nearly all actives have a fitted effect of over 45% in size
In short: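 p53RE-bla HCT-116 cells (4,000/well) rested 5 h at 37 C, then given Tox21 compounds in DMSO with rat liver microsomes (0.5 mg/mL final) plus NADPH (0.5 mg/mL final) for 16 h at 37 C. Viability read by CellTiter-Glo luminescence after 30 min at room temperature.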

[10] = p53 small molecule agonists, cell-based qHTS assay: qHTS cell viability counter screen (AID 1963581); also: nearly all actives have a fitted effect of over 45% in size
In short: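 In the same plates used for the p53 bla reporter, HCT-116 cells given compounds for 16 h at 37 C received CellTiter-Glo; luminescence was recorded 30 min later at room temperature.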

[11] = target: Beta-2 adrenergic receptor (Homo sapiens) (UniProt P07550); assay: Adrenergic beta2 receptor (ADRB2) small molecule antagonists, cell-based qHTS assay (AID 1963592); also: series mostly up to about 92 µM; nearly all actives have a fitted effect of over 50% in size
In short: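 Cells (CHO, stable ADRB2 overexpression) incubated 18-20hr at 37C; compounds added from DMSO; agonist mix (1nM isoproterenol, 100uM IBMX, 25uM Ro-20-1724) added; 0.5hr RT; d2-cAMP and anti-cAMP-cryptate added; 1hr RT; 665/615 nm read.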

[12] = target: D(2) dopamine receptor (Homo sapiens) (UniProt P14416); assay: Dopamine D2 receptor (DRD2) small molecule agonists, cell-based qHTS assay (AID 1963594); also: nearly all actives have a fitted effect of over 35% in size
In short: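 HEK293 cells stably expressing DRD2 were cultured 24 h at 37 C, then given Ro20-1724 (0.1 mM final) and compounds for 10 min at room temperature. NKH477 (200nM) was then added for 30 min. cAMP was read by HTRF.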

[13] = target: D(2) dopamine receptor (Homo sapiens) (UniProt P14416); assay: Dopamine D2 receptor (DRD2) small molecule antagonists, cell-based qHTS assay (AID 1963595; active = well fitted inhibition curve with a large enough effect in the signal ratio in the repeat runs, with a control signal flat; the % refers to the signal ratio)
In short: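 DRD2-HEK293; 0.1 mM Ro20-1724; cpd 10 min RT; NKH477 200 nM + quinpirole 12 nM, 30 min RT; HTRF cAMP (cAMP-d2/anti-cAMP cryptate), 665/620 nm ratio after 1 h.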

[14] = target: 5-hydroxytryptamine receptor 2A (Homo sapiens) (UniProt P28223); assay: 5-hydroxytryptamine receptor 2A (HTR2A) small molecule agonists, cell-based qHTS assay (AID 1963587); also: nearly all actives have a fitted effect of over 30% in size
In short: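 HTR2A-CHO cells, plated 18 h at 37 C/5% CO2, dye-loaded 1 h at 37 C; compounds in DMSO added by pin tool (agonist mode). Intracellular calcium flux read as kinetic fluorescence on FDSS over 2 min at 1 s intervals.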

[15] = target: Muscarinic acetylcholine receptor M1 (Homo sapiens) (UniProt P11229); assay: Cholinergic receptor muscarinic 1 (CHRM1) small molecule antagonists, cell-based qHTS assay (AID 1963588); also: nearly all actives have a fitted effect of over 40% in size; also: potency is read from the fitted curve at half-maximal effect
In short: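 CHRM1-CHO calcium-flux assay, antagonist mode. Cells were seeded 18 h, dye-loaded 1 h at 37 C and given compound for 5 min at RT, then acetylcholine was added at 50nM. FDSS fluorescence was read 3 min; 15 concentrations, three runs.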

[16] = target: Muscarinic acetylcholine receptor M1 (Homo sapiens) (UniProt P11229); assay: Cholinergic receptor muscarinic 1 (CHRM1) small molecule agonists, cell-based qHTS assay (AID 1963589); also: nearly all actives have a fitted effect of over 35% in size
In short: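 Each compound was tested at 15 concentrations across three independent runs on dye-loaded CHO cells stably expressing human CHRM1, reading intracellular calcium fluorescence kinetically at 1 sec intervals.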

[17] = target: 5-hydroxytryptamine receptor 2A (Homo sapiens) (UniProt P28223); assay: 5-hydroxytryptamine receptor 2A (HTR2A) small molecule antagonists, cell-based qHTS assay (AID 1963586); also: nearly all actives have a fitted effect of over 45% in size
In short: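 Antagonist-mode intracellular calcium assay: DOI (4 nM) added after 5 min compound pre-incubation at room temperature to dye-loaded HTR2A-CHO cells. Fluorescence followed for 3 min, sampled every second.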

[18] = cAMP Responsive Elements (CRE) small molecule agonists, cell-based qHTS assay (AID 1963590)
In short: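 Cell line: CRE-bla HEK 293T; medium DMEM/10% dialyzed FBS/0.1 mM NEAA/1 mM pyruvate/25 mM HEPES; 3 h compound exposure; beta-lactamase FRET readout after 2 h substrate loading at RT.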

[19] = cAMP Responsive Elements (CRE) small molecule antagonists, cell-based qHTS assay (AID 1963591; active = well fitted inhibition curve with a large enough effect in the signal ratio in the repeat runs, not every such curve was filed as active; the % refers to the signal ratio)
In short: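 Inhibition of NKH477-driven (0.25 uM final) CRE-beta-lactamase signal in HEK293T cells, 3 h compound exposure at 37 °C, detected by FRET substrate fluorescence.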

[20] = target: Beta-2 adrenergic receptor (Homo sapiens) (UniProt P07550); assay: Adrenergic beta2 receptor (ADRB2) small molecule agonists, cell-based qHTS assay (AID 1963593);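 also: CHO cells stably overexpressing human ADRB2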
In short: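 CHO cells stably over-expressing ADRB2 were plated overnight at 37C, then dosed with compounds plus a stimulation mix containing 100uM IBMX and 25uM Ro-20-1724 for 0.5hr at room temperature. cAMP was measured by HTRF competition, 1hr.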

Muscarinic acetylcholine receptor M1 (Homo sapiens), sequence (P11229 whole entry, looked up): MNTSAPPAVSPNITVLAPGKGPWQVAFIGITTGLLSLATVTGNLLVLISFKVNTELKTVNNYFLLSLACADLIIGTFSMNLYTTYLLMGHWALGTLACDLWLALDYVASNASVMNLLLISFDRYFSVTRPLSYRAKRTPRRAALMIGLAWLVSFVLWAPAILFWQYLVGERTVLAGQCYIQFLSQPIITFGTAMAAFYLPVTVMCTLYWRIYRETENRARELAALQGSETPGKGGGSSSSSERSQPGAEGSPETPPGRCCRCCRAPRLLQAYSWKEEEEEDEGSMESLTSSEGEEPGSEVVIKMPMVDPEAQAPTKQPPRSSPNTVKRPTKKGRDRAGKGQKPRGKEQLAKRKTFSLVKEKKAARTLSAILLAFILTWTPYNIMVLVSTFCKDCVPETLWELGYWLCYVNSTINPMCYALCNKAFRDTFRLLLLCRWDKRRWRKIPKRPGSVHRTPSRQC
D(2) dopamine receptor (Homo sapiens), sequence (P14416 whole entry, looked up): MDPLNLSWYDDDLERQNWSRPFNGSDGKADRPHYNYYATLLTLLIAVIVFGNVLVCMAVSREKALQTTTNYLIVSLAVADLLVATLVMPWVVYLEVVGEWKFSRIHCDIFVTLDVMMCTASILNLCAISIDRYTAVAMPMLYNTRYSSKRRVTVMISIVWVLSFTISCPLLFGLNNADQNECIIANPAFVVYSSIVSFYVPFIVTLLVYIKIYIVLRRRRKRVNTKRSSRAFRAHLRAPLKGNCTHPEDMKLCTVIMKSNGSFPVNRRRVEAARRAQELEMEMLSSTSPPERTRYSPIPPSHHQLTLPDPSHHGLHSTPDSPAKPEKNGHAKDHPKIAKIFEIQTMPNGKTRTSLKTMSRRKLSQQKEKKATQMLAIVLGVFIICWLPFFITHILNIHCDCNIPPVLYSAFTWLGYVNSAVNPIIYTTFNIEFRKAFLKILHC
KiSS-1 receptor (Homo sapiens), sequence (Q969F8 whole entry, looked up): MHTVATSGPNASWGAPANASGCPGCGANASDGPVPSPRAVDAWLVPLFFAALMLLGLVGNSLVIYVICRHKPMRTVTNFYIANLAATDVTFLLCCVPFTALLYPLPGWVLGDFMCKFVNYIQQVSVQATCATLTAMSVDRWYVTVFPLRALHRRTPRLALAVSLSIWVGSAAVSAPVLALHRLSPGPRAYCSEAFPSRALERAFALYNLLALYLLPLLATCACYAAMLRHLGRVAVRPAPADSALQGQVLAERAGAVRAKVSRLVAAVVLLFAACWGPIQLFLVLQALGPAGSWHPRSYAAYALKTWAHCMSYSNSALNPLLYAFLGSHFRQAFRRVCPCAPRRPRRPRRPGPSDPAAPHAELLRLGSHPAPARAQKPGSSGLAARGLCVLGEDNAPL
Gonadotropin-releasing hormone receptor (Homo sapiens), sequence (P30968 whole entry, looked up): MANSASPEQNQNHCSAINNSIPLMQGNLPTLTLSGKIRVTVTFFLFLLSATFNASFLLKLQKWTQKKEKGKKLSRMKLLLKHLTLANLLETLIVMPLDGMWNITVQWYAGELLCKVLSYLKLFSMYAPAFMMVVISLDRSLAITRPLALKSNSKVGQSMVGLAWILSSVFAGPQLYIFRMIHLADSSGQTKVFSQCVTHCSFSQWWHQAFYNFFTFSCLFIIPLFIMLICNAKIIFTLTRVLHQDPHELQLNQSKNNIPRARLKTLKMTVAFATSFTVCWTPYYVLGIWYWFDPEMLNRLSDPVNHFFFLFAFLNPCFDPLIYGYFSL
5-hydroxytryptamine receptor 2A (Homo sapiens), sequence (P28223 whole entry, looked up): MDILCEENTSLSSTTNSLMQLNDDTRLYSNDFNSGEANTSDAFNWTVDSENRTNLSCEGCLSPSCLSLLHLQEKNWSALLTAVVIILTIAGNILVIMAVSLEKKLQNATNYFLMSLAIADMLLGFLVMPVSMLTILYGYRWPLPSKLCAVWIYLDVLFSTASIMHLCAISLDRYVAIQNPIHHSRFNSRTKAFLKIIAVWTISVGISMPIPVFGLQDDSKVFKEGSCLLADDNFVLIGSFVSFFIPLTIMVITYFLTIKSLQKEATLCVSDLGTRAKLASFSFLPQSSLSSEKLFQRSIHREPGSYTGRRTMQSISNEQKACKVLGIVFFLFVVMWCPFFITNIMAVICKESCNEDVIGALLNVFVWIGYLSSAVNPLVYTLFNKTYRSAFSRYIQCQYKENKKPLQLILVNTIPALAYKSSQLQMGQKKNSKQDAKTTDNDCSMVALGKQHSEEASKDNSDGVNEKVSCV
Beta-2 adrenergic receptor (Homo sapiens), sequence (P07550 whole entry, looked up): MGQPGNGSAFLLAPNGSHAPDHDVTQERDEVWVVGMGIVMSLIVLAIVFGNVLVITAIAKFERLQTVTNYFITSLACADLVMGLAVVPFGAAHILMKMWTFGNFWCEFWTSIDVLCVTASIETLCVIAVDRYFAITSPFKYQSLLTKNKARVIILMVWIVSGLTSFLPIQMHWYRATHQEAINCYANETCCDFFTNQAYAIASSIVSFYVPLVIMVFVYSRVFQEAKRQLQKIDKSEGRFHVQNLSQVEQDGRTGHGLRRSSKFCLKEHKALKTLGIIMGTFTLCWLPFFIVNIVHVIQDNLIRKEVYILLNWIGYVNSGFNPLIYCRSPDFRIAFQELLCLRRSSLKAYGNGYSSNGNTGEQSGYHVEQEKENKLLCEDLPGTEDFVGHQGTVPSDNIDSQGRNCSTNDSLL

| SMILES | Potency [1] | Potency [2] | Potency [3] | outcome [4] | outcome [5] | Potency [6] | Potency [7] | Potency [8] | Potency [9] | Potency [10] | Potency [11] | Potency [12] | Potency [13] | Potency [14] | Potency [15] | Potency [16] | Potency [17] | Potency [18] | Potency [19] | Potency [20] |
| --- | --- | --- | --- | --- | --- | --- | --- | --- | --- | --- | --- | --- | --- | --- | --- | --- | --- | --- | --- | --- |
| CC1=C(/C=C/C(C)=C\C=C\C(C)=C\C(=O)O)C(C)(C)CCC1 | inactive | 54.5 µM (active) | inactive | inactive | inactive | inactive | inactive | inactive | inactive | inactive | inactive | inactive | inactive |  |  |  |  |  |  |  |
| CCC(C)c1cc([N+](=O)[O-])cc([N+](=O)[O-])c1OC(=O)OC(C)C (configuration not stated) | 38.6 µM (active) | 9.69 µM (active) | inactive | inactive | inactive | inactive | inactive | inactive | inactive | inactive |  | inactive | inactive | inactive | inactive | inactive |  |  |  |  |
| CC(C)Oc1ccccc1O | inactive | inactive | inactive | inactive | inactive | inactive | inactive | inactive | inactive |  | inactive |  | inactive | inactive | inactive | inactive | inactive | inactive | inactive | inactive |
| CCCCCCCCOc1ccccc1C(=O)Nc1ccc(C(=O)OCC[N+](C)(CC)CC)cc1 | inactive | inactive | inactive | inactive | inactive | inactive | inactive | inactive | inactive | inactive |  | inactive |  |  |  | inactive |  |  |  |  |
| CN(C)c1ccc(C(c2ccccc2)c2ccc(N(C)C)cc2)cc1 | inactive | inactive | inactive | inactive | inactive | inactive | inactive | inactive | inactive | inactive |  | inactive |  | inactive |  |  |  | inactive | inactive |  |
| Clc1cc(Cl)c(-c2c(Cl)c(Cl)cc(Cl)c2Cl)cc1Cl | inactive | inactive | inactive | inactive | inactive | inactive | inactive | inactive | inactive |  | inactive | inactive | inactive | inactive | inactive | inactive | inactive | inactive | inactive |  |
| CNC(=O)N(c1ccccc1)c1ccccc1 | inactive | inactive | inactive | inactive | inactive | inactive | inactive | inactive | inactive |  | inactive | inactive | inactive | inactive | inactive | inactive | inactive | inactive | inactive |  |
| CC1OC(=O)C(C)OC1=O (configuration not stated) | inactive | inactive | inactive | inactive | inactive | inactive | inactive | inactive | inactive |  | inactive | inactive |  | inactive | inactive | inactive | inactive | inactive | inactive |  |
| CCOc1ccc(NC(=O)OC(C)C)cc1OCC | inactive | inactive | inactive | inactive | inactive | inactive | inactive | inactive | inactive |  | inactive | inactive | inactive | inactive | inactive | inactive | inactive | inactive | inactive |  |
| O=C(O)c1cc(-c2ccc(F)cc2F)ccc1O | inactive | inactive | inactive | inactive | inactive | inactive | inactive | inactive | inactive | inactive | inactive | inactive | inactive |  |  |  |  |  |  |  |
| O[C@@H](COc1cccc2ncccc12)CN1CCN(C2c3ccccc3[C@@H]3[C@H](c4ccccc42)C3(F)F)CC1 (some centres not stated) | inactive | inactive | inactive | inactive | inactive | inactive | inactive | inactive | inactive | inactive | inactive | inactive | inactive | inactive | 3.65 µM (active) | inactive |  |  |  |  |
| CCOC(=O)C(=O)c1csc(NC=O)n1 | inactive | inactive | inactive | inactive | inactive | inactive | inactive | inactive | inactive |  | inactive | inactive | inactive | inactive | inactive | inactive | inactive | inactive | inactive | inactive |
| CS(=O)(=O)c1ccc([C@@H](C[C@H]2CCC(=O)C2)C(=O)Nc2cnccn2)cc1Cl | inactive | inactive | inactive | inactive | inactive | inactive | inactive | inactive | inactive | inactive | inactive | inactive |  |  | inactive | inactive |  |  |  | inactive |
| Cc1oc(-c2ccccc2)nc1CCC(=O)c1ccc(CC2SC(=O)NC2=O)cc1 (configuration not stated) | inactive | inactive | inactive | inactive | inactive | inactive | inactive | inactive | inactive | inactive | inactive | inactive |  | inactive | inactive | inactive |  |  |  |  |
| O=C(/C=C/c1ccccc1)OC/C=C/c1ccccc1 | inactive | inactive | inactive | inactive | inactive | inactive | inactive | inactive | inactive |  | inactive | inactive | inactive | inactive | inactive | inactive | inactive | inactive | inactive |  |
| C=C(C)C(=O)OC1CC(C)CC(C)(C)C1 (configuration not stated) | inactive | inactive | inactive | inactive | inactive | inactive | inactive | inactive | inactive | inactive | inactive | inactive | inactive | inactive |  | inactive |  |  |  |  |
| C=C(C)C(=O)OCCCC | inactive | inactive | inactive | inactive | inactive | inactive | inactive | inactive | inactive |  | inactive |  | inactive | inactive | inactive | inactive | inactive | inactive | inactive | inactive |
